Shown are actives, neighbours in structure and some others; about 2.7% of the full set was active somewhere.
HSP90 inh: HSP90 inhibitors, primary screen, cell lysate, luminescence. Heat shock protein HSP 90 (rabbit reticulocyte lysate; luciferase refolding). inhibition, % at 5.6 µM. hit rate 0.91% among 290,000. AID 1789, 2009. Rabbit reticulocyte lysate, luciferase refolding luminescence, 3 h;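 active = inhibition above the screen-wide mean plus 3 SD, computed separately per campaign, cut at about 16% in these data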;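 note: inhibitors lower the luminescence because luciferase stays unfolded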
SENP8 block-1: SENP8 protease inhibitors, primary screen, biochemical, luminescence. hit rate 1.2% among 330,000. inhibition, % at 10 µM. purified SENP8, Z-RLRGG-aminoluciferin cleavage. AID 2540, 2010. Sentrin-specific protease 8 (Homo sapiens), Q96LD8; in the data active = inhibition above about 50%
SENP7 block: SENP7 protease inhibitors, primary screen, biochemical, luminescence, uHTS. Sentrin-specific protease 7 (Homo sapiens), Q9BQF6. recombinant SENP7, Z-RLRGG-aminoluciferin luminescence, 40 min. inhibition, % at 5 µM. hit rate 1.5% among 330,000. AID 434973, 2010;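 active = inhibition above about 50% at the single test dose, limit read from the data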
SENP8 block-2: human SENP8 protease inhibitors, primary screen, biochemical, fluorescence, Nedd8 protein substrate, uHTS; recombinant SENP8; inhibition, % at 20 µM; hit rate 0.64% among 360,000; AID 602440, 2012; in the data active = inhibition mostly above about 40%, no sharp cut-off; inactive = mostly below about 27%
SENP6 inh: SENP6 protease inhibitors, primary screen, biochemical, luminescence, uHTS | Recombinant SENP6 catalytic domain, aminoluciferin luminescence | inhibition, % at 10 µM | hit rate 1.8% among 330,000 | AID 2599, 2010;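 active = inhibition above about 50% at the single tested dose, limit read from the data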
Target sequence (Q9GZR1 628-1112 limits assumed): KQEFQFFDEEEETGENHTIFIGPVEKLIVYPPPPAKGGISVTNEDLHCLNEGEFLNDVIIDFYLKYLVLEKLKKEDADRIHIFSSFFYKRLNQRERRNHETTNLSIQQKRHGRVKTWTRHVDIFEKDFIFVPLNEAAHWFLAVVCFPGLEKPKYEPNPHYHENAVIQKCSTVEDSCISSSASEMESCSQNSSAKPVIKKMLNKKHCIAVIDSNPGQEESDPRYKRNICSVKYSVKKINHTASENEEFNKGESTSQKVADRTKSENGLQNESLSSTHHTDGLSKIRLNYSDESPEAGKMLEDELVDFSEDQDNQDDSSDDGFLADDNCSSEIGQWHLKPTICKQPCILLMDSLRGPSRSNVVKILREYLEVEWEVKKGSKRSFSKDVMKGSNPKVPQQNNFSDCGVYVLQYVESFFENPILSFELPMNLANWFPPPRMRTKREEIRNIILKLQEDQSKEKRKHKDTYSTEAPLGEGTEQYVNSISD
SENP8 confirm: SENP8 protease inhibitors, retest, confirmation, biochemical, luminescence, single concentration | shares compounds with SENP7 block | Recombinant SENP8, Z-RLRGG-aminoluciferin luminescence, 60 min | inhibition, % at 12.5 µM | hit rate 40% among 6,200 | AID 488912, 2010;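 active = mean inhibition across replicates above about 50%, limit read from the data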
SENP6 conf: SENP6 protease inhibitors, confirmation, biochemical, luminescence, single concentration; shares compounds with SENP7 block; AID 488915, 2010; recombinant SENP6, Z-RLRGG-aminoluciferin luminescence; inhibition, % at 12.5 µM; hit rate 58% among 6,200
SENP7 confirm: SENP7 protease inhibitors, retest, confirmation, biochemical, luminescence, single concentration | shares compounds with SENP7 block | recombinant SENP7, Z-RLRGG-aminoluciferin luminescence, 40 min | inhibition, % at 12.5 µM | hit rate 69% among 6,200 | AID 488917, 2010
Casp3 select: caspase-3 protease inhibitors, confirmation, selectivity assay for SENP inhibitor project, biochemical, single concentration. hit rate 60% among 6,200. shares compounds with SENP7 block. inhibition, % at 12.5 µM. purified caspase-3, Z-DEVD-aminoluciferin luminescence, 60 min. AID 488918, 2010;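 active = mean inhibition above about 50%, limit read from the data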
SENP luc ctr: luminescence interference (SENP counter-screen). Pre-incubated SENP8/Z-RLRGG-aminoluciferin, luciferase luminescence interference. inhibition, % at 12.5 µM. shares compounds with SENP7 block. AID 488919. hit rate 39% among 6,200;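 active = mean inhibition above about 50% when retested at one dose, limit read from the data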
Hits are given with their value; i = inactive; nt = no result given.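 Rule for the calls, unless noted: active = mean inhibition above about 50% in the one-dose retest (limit read from the data); inactive = the rest.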

SMILES	HSP90 inh	SENP8 block-1	SENP7 block	SENP8 block-2	SENP6 inh	SENP8 confirm	SENP6 conf	SENP7 confirm	Casp3 select	SENP luc ctr
Cc1ccc2oc(C(=O)Nc3nnc(C)s3)c(C)c2c1	i	i	59	i	i	i	i	i	i	i
COc1ccc(-n2ncc3c(SCC(=O)N4CCN(c5ccccc5OC)CC4)ncnc32)cc1	i	69	i	i	i	i	i	i	i	i
Cc1cnc(C(=O)OCC(=O)NC2CCCCCCC2)cn1	i	i	i	i	i	nt	nt	nt	nt	nt
COc1ccc(-c2cccc(C(=O)Nc3ccc(C)cc3)c2)cc1	i	i	i	i	i	nt	nt	nt	nt	nt
CC(C)CNC(=O)C1(C)CCCCCN1C(=O)c1cc(C#N)cs1 (configuration not stated)	nt	nt	nt	i	nt	nt	nt	nt	nt	nt
Cc1cccc(NC(=O)c2ccc([N+](=O)[O-])s2)c1C	i	i	i	i	i	nt	nt	nt	nt	nt
C[C@H](NC(=O)[C@@H]1CCC(=O)N1Cc1ccco1)c1ccccc1	i	i	i	i	i	nt	nt	nt	nt	nt
COc1ccc(CCNC(=O)Cn2c(=O)n(CCCC(=O)NCc3ccco3)c(=O)c3sccc32)cc1OC	i	i	i	i	i	nt	nt	nt	nt	nt
Cc1ccc2[nH]c3c(c2c1)CN(C(=O)CN1CCCc2ccccc21)CC3	i	i	i	i	95	i	i	i	i	i
Cc1sc(NC(=O)c2ccco2)nc1-c1ccccc1	i	i	i	i	51.2	i	i	72.3	i	61.4
O=C(NCSC1=NCCS1)c1ccccc1	i	i	i	i	i	nt	nt	nt	nt	nt
CCc1nc(SCC(=O)Nc2c(C)nn(C)c2C)c2cnn(-c3ccccc3)c2n1	i	nt	nt	nt	nt	nt	nt	nt	nt	nt
O=C1CCC(=O)N1c1ccc(CSc2nc3ccccc3[nH]2)cc1	i	i	i	i	i	nt	nt	nt	nt	nt
Cc1cccc(C)c1NC(=O)c1cnn(-c2ccccc2)c1C	i	i	i	i	i	nt	nt	nt	nt	nt
CCN(CC)CCCNc1ccc(-c2nnc(-c3ccc(OCC(C)C)cc3)o2)cn1	i	i	i	i	i	nt	nt	nt	nt	nt
COc1ccc(C(=O)Nc2cc(OC)cc(OC)c2)cc1	i	81	89	i	87	86	83	96	88	83
O=c1[nH]c(C(Cl)(Cl)Cl)nc2ccc3ccccc3c12	i	73.6	i	i	87.5	i	70.7	79.5	59.6	i
c1ccc(-c2nc3ccccc3s2)nc1	i	76	79	i	90	i	89	99	89	i
COc1ccc(COc2ccc3c(C)cc(=O)oc3c2)cc1	i	50	i	i	70	i	56	i	i	i
COc1cc(Sc2ccc(C)cc2)c(OC)cc1N	i	i	i	i	i	nt	nt	nt	nt	nt
CCN(CC)c1ccc(/C=N\NC(N)=O)cc1	i	i	i	i	i	nt	nt	nt	nt	nt
COc1ccc(C(N)c2nccc3cc(OC)c(OC)cc23)cc1OC (configuration not stated)	i	i	70	i	75	i	i	i	i	i
CCn1c(=O)cc(OCC(=O)Nc2ccc(OC)c(OC)c2)c2ccccc21	i	i	i	i	i	nt	nt	nt	nt	nt
Cc1csc(NC(=O)c2cccn2C)n1	i	76	91	i	82	76	75	96	93	84
O=C(Nc1cccnc1)c1cc(-c2ccc(Cl)c(Cl)c2)on1	i	i	76	i	55	i	i	i	i	i
SMILES	HSP90 inh	SENP8 block-1	SENP7 block	SENP8 block-2	SENP6 inh	SENP8 confirm	SENP6 conf	SENP7 confirm	Casp3 select	SENP luc ctr
COC(=O)C(C)(C(=O)OC)c1ccccc1[N+](=O)[O-]	i	i	i	i	i	nt	nt	nt	nt	nt
O=c1c2c([N+](=O)[O-])cc([N+](=O)[O-])cc2sn1Cc1ccccc1	i	i	i	i	i	nt	nt	nt	nt	nt
CC(=O)Nc1ccc(/C=C2\CCc3ccccc3C2=O)cc1	i	i	i	i	56.1	i	i	i	i	i
COc1ccc(C(=O)N/N=C/C(=O)c2ccccc2)cc1	i	58	84	i	80	i	72	92	79	i
COc1ccc2oc(C(=O)Nc3nc4ccc(S(C)(=O)=O)cc4s3)c(C)c2c1	nt	i	i	i	i	nt	nt	nt	nt	nt
CCNC(=S)NNC(=O)c1cc(-c2cccc(OC)c2)nc2ccccc12	i	i	i	i	57	64	60	79	85	71
CCOC(=O)/C(=N\Nc1ncnc2ccccc12)c1ccc(C)cc1	i	61.6	i	i	60.8	i	56.1	77.6	i	i
Cc1ccc(C(=O)Nc2ccc(N3CCOCC3)cc2)cc1S(=O)(=O)N1CCCCC1	nt	i	i	i	i	nt	nt	nt	nt	nt
O=C(CCN1C(=O)/C(=C/c2ccco2)SC1=S)Nc1ccc(C(=O)O)c(O)c1	i	i	i	i	i	nt	nt	nt	nt	nt
COCCn1c(C)cc(C2=NNC(=Nc3ccc(OC)cc3)SC2)c1C	i	i	i	i	i	nt	nt	nt	nt	nt
O=C(O)c1c2c(nc3ccccc13)/C(=C/c1ccc(O)cc1)CC2	i	76	71	i	77	91	88	98	93	63
O=C(NCc1ccc(-c2csnn2)cc1)c1cccs1	i	i	i	i	i	nt	nt	nt	nt	nt
CN(CC(=O)Nc1ccccc1C(F)(F)F)C(=O)c1cc([N+](=O)[O-])ccc1N1CCOCC1	i	i	i	i	i	nt	nt	nt	nt	nt
COCCN1C=C2C(=O)C(C)(OC(=O)c3cccs3)C(=O)C=C2C=C1CCCC(=O)OC (configuration not stated)	nt	i	i	i	i	nt	nt	nt	nt	nt
Cc1sc2ncnc(OCC(=O)NC3CCS(=O)(=O)C3)c2c1C (configuration not stated)	i	i	i	i	i	nt	nt	nt	nt	nt
O=C(Nc1ccc(S(=O)(=O)N2CCCCCC2)cc1)c1[nH]ncc1[N+](=O)[O-]	i	74.7	i	i	75.3	i	71.8	89.6	65.1	78.5
Cc1ccc(CCC(=O)Nc2nccs2)o1	i	i	92	i	i	i	i	i	i	i
COc1cc(OC)cc(C(=O)Nc2ccc3c(c2)OCCO3)c1	i	92	96	i	98	i	95	102	96	95
CCNC(=S)NNC(=O)c1cc(-c2cccc(C)c2)nc2ccccc12	i	81	72	i	85	90	90	98	96	92
